The text below walks through data of PubChem BioAssay.

The nature of assay [1]: yeast TOR pathway RPL19A-GFP modulators, primary screen, cell-based, S. cerevisiae, multiplex flow cytometry (AID 1862; in the data active = percent of DMSO control GFP below about 86%;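 also: lower values mimic rapamycin by blocking the RPL19A rise seen in DMSO cells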). To be noted: S. cerevisiae RPL19A-GFP strain, flow cytometry fluorescence, 3 h; at 10 µM; stronger effect = lower value.
The nature of assay [2]: modulators of MEP2-GFP levels in yeast, primary screen, S. cerevisiae, multiplex flow cytometry (AID 1867;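 active = GFP response, as percent of the DMSO control, above the screen-wide mean plus 3 SD, about 139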;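 also: median GFP channel fluorescence of barcode-gated MEP2-GFP cells measured by flow cytometry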). The note with it: S. cerevisiae MEP2-GFP strain, 3 h, at 10 µM, stronger effect = higher value, 100% means same as DMSO wells.
Assay [3] is described as follows: modulators of CIT2-GFP expression in yeast, primary screen, S. cerevisiae, GFP fusion, multiplex flow cytometry (AID 1870;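 active = percent response above a set limit, the screen-wide mean plus 3 SD, cut at about 130% in these data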;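 also: barcoded CIT2-GFP strain pooled with four other GFP strains with rapamycin as positive control; median GFP fluorescence per well over plate mean of DMSO wells so 100% = DMSO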). The note with it: 3 h, at 10 µM, stronger effect = higher value.
A short description of assay [4]: modulators of LAP4-GFP expression in yeast, primary screen, S. cerevisiae, multiplex flow cytometry (AID 1873;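 active = GFP signal, as percent of the solvent control, above the screen mean plus 3 SD, about 149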). The note with it: 3 h, at 10 µM, stronger effect = higher value. A general note: A flow cytometer gives signals particle by particle.
A short description of assay [5]: modulators of AGP1-GFP expression in yeast TOR pathway, primary screen, cell-based, multiplex flow cytometry, S. cerevisiae (AID 1887;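 active = GFP signal above the screen-wide mean plus 3 SD, that is over about 124.5% of the solvent control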;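 also: AGP1-GFP fusion strain of S. cerevisiae within a five-strain barcoded multiplex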). To be noted: 3 h, at 10 µM, stronger effect = higher value.
Assay [6] is described as follows: inhibitors of CD8+ T cell-vesicle binding, pilot screen, LFA-1/ICAM-1 modulator project, MLPCN validation set, flow cytometry (AID 2523;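 active = response below a set limit, under 55% cells CD8-positive and vesicle-bound, and CD8 cells' 90th-percentile brightness under 279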;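 as to vesicle binding response: mean PE anti-B7-1 fluorescence of CD8+ cells relative to row control; 100% = QL9-loaded vesicles with DMSO vehicle in the same plate row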). The note with it: 2C mouse CD8+ T cells, at 7 µM, stronger effect = lower value; double positive events: measured here: CD8+/vesicle+ event percentage.
Assay [7] deals with Integrin beta-1 (Homo sapiens) + Integrin alpha-4 (Homo sapiens) (UniProt P13612+P05556). Kind of assay: inhibition of HUTS-21 binding to VLA-4, pilot screen, VLA-4 allosteric modulator project, U937 cells, HUTS-21 mAb, flow cytometry, validation set (AID 2674;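 active = inhibition above 50%, about 3 SD of the validation set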;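 also: antibody binding induced by the VLA-4 ligand LDV present at three times its Kd; 0% = LDV ligand with antibody and no compound and 100% = antibody without LDV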). The note with it: HUTS-21 LIBS mAb binding, at 6.7 µM, stronger effect = higher value, binding induced by LDV ligand.
Sequence of Integrin beta-1 (Homo sapiens) + Integrin alpha-4 (Homo sapiens) (P05556 whole entry, looked up): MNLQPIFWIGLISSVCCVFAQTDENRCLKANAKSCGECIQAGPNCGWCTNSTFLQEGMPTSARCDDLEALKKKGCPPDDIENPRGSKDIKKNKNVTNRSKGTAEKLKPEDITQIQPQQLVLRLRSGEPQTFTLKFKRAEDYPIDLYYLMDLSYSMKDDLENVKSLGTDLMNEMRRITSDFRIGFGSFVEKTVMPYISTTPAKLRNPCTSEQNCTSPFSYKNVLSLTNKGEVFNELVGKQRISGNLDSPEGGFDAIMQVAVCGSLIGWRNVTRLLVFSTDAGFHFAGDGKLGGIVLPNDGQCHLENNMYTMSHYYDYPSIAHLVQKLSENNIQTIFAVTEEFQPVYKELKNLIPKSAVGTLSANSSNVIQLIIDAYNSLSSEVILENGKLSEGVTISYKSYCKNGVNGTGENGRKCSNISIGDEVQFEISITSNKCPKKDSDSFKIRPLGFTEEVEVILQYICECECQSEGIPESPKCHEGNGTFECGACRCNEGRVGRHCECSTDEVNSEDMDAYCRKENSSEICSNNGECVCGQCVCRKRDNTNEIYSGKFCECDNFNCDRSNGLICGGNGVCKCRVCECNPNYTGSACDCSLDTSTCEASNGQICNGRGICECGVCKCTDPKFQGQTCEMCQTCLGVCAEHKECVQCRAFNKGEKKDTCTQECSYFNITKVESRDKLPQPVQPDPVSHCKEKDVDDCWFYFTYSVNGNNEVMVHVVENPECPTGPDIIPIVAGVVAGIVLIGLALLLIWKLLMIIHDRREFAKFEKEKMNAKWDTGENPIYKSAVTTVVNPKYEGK
Sequence of Integrin beta-1 (Homo sapiens) + Integrin alpha-4 (Homo sapiens) (P13612 whole entry, looked up): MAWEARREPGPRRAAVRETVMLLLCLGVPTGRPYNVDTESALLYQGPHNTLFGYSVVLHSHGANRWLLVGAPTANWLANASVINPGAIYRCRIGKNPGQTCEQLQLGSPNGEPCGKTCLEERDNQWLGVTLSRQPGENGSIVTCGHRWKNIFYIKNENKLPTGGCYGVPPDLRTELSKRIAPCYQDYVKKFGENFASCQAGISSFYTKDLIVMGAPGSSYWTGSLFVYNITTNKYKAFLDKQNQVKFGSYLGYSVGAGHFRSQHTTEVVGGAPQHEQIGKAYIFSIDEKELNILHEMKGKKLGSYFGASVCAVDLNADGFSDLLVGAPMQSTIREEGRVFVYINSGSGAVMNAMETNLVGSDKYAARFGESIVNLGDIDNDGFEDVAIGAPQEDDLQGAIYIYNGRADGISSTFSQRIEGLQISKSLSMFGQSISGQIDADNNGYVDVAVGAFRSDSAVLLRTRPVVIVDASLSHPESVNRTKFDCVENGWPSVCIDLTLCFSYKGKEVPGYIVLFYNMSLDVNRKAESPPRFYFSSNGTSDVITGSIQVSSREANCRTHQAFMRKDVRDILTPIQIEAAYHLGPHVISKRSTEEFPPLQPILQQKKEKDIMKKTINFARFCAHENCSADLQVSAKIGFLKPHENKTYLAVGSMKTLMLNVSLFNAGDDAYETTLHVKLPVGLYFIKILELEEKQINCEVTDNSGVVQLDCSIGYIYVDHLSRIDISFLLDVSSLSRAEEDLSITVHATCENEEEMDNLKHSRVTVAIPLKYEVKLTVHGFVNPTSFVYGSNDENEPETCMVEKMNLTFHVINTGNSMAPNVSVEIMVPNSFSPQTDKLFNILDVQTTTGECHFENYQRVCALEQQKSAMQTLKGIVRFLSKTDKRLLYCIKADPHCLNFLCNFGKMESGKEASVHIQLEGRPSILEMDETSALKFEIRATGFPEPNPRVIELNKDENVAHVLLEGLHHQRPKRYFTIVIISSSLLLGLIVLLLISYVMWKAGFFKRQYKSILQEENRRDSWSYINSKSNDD
A short description of assay [8]: superoxide lowering in aged yeast cells, pilot screen, validation compound set (AID 2706;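 active = superoxide response below 65% of plate, a cut near 3 SD across the whole screen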;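 also: yeast exposed to compound for one week at 30 degrees C before staining; 100% = mean of all compound wells on the same plate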). The note with it: S. cerevisiae aging, superoxide DHE fluorescence; at 10 µM; stronger effect = lower value.
The target in assay [9] is Beta-adrenergic receptor kinase 1 (Homo sapiens) (UniProt P25098). Kind of assay: GRK2 binders displacing RNA aptamer, biochemical, validation, human GRK2, bead flow cytometry (AID 488806). To be noted: bead-bound GRK2, FAM-aptamer displacement, at 10 µM, stronger effect = higher value.
Sequence of Beta-adrenergic receptor kinase 1 (Homo sapiens) (P25098 whole entry, looked up): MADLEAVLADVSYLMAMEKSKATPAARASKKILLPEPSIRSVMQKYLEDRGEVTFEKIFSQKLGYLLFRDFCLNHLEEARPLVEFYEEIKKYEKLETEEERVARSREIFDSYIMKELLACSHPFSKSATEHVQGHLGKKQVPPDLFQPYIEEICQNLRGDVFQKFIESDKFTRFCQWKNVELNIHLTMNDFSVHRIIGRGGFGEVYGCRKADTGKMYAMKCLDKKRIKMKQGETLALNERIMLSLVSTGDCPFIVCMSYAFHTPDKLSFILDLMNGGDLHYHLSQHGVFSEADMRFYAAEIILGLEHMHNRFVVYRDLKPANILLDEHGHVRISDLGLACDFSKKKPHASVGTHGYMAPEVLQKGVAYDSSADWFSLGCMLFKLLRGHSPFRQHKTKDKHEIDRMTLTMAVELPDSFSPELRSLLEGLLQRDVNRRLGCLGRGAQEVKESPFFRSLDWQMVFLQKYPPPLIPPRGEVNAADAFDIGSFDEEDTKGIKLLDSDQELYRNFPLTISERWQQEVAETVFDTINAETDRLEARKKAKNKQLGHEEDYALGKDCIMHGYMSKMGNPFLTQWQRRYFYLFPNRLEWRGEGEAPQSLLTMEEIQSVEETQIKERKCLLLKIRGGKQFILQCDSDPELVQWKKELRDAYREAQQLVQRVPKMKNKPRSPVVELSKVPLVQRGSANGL
The target in assay [10] is Beta-2 adrenergic receptor (Homo sapiens) (UniProt P07550). Kind of assay: beta2AR agonists driving receptor internalization, pilot screen, cell-based, FAP fluorogen, flow cytometry, validation set (AID 504459;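 active = percent response above 42, roughly 3 SD of non-fluorescent test compounds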;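 also: agonist-driven loss of surface beta2AR via internalization measured by FAP dye flow cytometry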). The note with it: Am2.2-beta2AR cells, FAP surface receptor flow cytometry; at 10 µM; stronger effect = higher value.
Sequence of Beta-2 adrenergic receptor (Homo sapiens) (P07550 whole entry, looked up): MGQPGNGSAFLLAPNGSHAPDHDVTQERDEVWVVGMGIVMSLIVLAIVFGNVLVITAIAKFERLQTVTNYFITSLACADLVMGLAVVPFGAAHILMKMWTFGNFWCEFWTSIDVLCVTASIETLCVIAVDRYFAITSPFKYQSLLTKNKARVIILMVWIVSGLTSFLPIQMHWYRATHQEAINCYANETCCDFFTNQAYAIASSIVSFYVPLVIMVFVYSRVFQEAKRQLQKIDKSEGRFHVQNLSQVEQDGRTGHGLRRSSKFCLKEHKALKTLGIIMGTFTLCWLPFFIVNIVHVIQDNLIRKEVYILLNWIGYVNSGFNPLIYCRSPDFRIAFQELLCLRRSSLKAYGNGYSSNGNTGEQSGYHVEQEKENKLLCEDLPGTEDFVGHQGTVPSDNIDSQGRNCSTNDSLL
The target of assay [11] is AP-2 complex subunit beta (Homo sapiens) (UniProt P63010). Kind of assay: inhibitors of arrestin peptide binding to AP2, pilot screen, biochemical, validation set, GST-AP2 beads, flow cytometry (AID 504541;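 active = inhibition above 54%, about 3 SD of non-fluorescent compounds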;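 also: AP2 carries R879A mutation and is captured from E. coli lysate; bead-bound FITC arrestin peptide fluorescence measuring arrestin peptide binding to AP2; 0% = DMSO wells and 100% = excess unlabeled arrestin peptide control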). To be noted: FITC arrestin peptide, at 10 µM, stronger effect = higher value, AP2 beta2 appendage fragment, R879A mutant.
Sequence of AP-2 complex subunit beta (Homo sapiens) (P63010 whole entry, looked up, the tested form may be a part, one chain of several): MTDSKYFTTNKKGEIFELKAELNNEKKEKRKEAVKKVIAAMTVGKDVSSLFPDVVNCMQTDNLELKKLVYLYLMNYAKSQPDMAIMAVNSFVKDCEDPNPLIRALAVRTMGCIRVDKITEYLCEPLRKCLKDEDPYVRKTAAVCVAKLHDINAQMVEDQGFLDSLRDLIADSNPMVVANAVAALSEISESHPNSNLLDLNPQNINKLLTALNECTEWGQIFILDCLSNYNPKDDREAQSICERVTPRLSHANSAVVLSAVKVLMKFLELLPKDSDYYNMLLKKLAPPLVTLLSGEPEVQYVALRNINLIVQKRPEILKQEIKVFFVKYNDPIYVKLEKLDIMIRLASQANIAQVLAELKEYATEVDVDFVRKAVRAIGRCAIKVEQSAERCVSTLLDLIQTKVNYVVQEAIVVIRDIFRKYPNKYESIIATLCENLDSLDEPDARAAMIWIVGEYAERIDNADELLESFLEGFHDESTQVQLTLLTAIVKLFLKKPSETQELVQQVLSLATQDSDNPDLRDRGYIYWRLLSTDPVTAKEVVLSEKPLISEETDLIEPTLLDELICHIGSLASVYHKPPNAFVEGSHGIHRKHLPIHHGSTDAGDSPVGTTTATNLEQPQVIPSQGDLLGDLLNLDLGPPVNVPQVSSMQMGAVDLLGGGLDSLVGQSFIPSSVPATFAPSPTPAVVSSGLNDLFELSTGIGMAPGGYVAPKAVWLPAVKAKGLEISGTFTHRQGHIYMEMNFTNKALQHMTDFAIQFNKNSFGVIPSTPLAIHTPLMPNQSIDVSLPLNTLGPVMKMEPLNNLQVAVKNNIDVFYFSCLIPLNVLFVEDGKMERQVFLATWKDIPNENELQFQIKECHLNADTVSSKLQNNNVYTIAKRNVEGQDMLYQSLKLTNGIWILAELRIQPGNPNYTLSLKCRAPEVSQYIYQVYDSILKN
Assay [12] is described as follows: yeast V-ATPase proton transport modulators, S. cerevisiae, pHLuorin, HTS validation (AID 504600; in the data active = response above about 15%;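 also: plate controls were DMSO for no effect and reference compound for full effect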). The note with it: S. cerevisiae pHLuorin cytosolic pH, at 10 µM, stronger effect = higher value.
In assay [13] the test system is anti-desmoglein-3 scFv antibody binding to human DSG3. Kind of assay: inhibitors of anti-DSG3 scFv binding to DSG3, pilot screen, biochemical, validation compound set, bead-based, flow cytometry (AID 588368;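 active = binding below the plate cutoff, the plate median minus 3 SD, with a reading above zero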;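 also: signal is the median channel fluorescence of bead-bound GFP antibody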). The note with it: Protein G beads, DSG3-Fc, scFv-GFP binding, at 10 µM, stronger effect = lower value.
Assay [14] in a line: inhibitors of fungal efflux pumps CDR1, CDR2, MDR1, pilot screen, validation compound set, multiplex, phenotypic (AID 588506;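 active = efflux inhibition above 0.42, the validation set average plus 4 SD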;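 also: Nile Red retained in cells so higher fluorescence means more efflux inhibition; 0 = negative control wells and 1 = enniatin B 25 µM full block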). To be noted: S. cerevisiae pump-expressing triplex, Nile Red efflux flow cytometry; at 10 µM; stronger effect = higher value; the pumps come from Candida albicans.
The target of assay [15] is ATP-binding cassette sub-family B member 6 (Homo sapiens) (UniProt Q9NP58). Kind of assay: ABCB6 transporter inhibitors, pilot screen, K562-ABCB6 cells, flow cytometry, validation set (AID 588550;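 active = inhibition above the screen-wide mean plus 3 SD, about 51%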;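 also: 0% = DMSO wells and 100% = benzethonium chloride 70 µM positive control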). The note with it: K562-ABCB6 porphyrin accumulation, 1 h, at 10 µM, stronger effect = higher value.
Sequence of ATP-binding cassette sub-family B member 6 (Homo sapiens) (Q9NP58 whole entry, looked up): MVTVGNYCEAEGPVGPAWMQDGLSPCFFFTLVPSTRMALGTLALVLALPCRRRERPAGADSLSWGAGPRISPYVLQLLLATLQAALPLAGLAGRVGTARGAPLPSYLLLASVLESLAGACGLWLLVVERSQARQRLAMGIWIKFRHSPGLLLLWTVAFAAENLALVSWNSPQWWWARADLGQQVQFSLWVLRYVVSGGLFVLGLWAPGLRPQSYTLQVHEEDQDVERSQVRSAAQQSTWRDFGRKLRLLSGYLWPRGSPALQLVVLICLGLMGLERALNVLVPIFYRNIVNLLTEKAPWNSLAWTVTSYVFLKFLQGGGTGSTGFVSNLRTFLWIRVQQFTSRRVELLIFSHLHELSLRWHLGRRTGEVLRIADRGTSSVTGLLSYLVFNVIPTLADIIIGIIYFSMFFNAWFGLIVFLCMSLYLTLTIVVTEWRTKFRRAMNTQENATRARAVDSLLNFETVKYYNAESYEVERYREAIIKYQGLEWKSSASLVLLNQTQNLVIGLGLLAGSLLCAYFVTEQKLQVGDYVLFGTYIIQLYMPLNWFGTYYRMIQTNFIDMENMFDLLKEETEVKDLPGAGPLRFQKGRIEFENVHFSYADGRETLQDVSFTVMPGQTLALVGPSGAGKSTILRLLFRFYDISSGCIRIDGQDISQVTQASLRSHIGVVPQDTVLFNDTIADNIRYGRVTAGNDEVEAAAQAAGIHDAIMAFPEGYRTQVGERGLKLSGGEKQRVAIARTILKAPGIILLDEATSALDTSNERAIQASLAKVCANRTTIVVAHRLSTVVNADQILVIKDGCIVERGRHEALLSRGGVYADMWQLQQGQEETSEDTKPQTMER
Assay [16] can be described thus: promoters of myeloid differentiation in arrested cells, primary screen, cell-based, GFP/MAC1 double positive, flow cytometry, validation set (AID 588685;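 active = differentiation response of at least 50%, scaled between solvent and reference control, from cells with both markers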;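 also: compound exposure lasts four days before antibody staining and flow analysis; 0% = DMSO wells and 100% = 5 µM fulvestrant positive control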). To be noted: ER-HoxA9 marrow cells, stronger effect = higher value, normalized: vehicle 0, fulvestrant 100.

Structures are written as SMILES. Records with an inconclusive call do not appear. Activity calls are given as the source filed them.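 The calls were made as follows, unless noted: active = aptamer binding inhibition above 30%, about 3 SD of noise from non-fluorescent compounds; inactive = inhibition at or below 30%.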

Turning to `CC(=O)NC(Cc1ccccc1)C(=O)OCC(=O)c1ccccc1` (stereo not given), in assay [1], the percent of DMSO control GFP was 96% (inactive). Besides, the figures for the GFP response vs DMSO in assay [2] and in assay [4] were 102% (inactive) and 106% (inactive), respectively. For the same molecule, the percent response of DMSO control in [3] was 88.6% (inactive). Further, the GFP response, % of DMSO in assay [5] was 100% (inactive). The molecule also registered a double positive events in assay [6] of 65.2%. In addition, the vesicle binding response in assay [6] is 144% (inactive). Further, the inhibition in assay [7] is 9.1% (inactive); in assay [11], 9.32% (inactive); in assay [15] it was 6% (inactive). Besides, the superoxide response (% of plate) in assay [8] is 111% (inactive). Also, the aptamer binding inhibition in assay [9] is 3% (inactive). The response in assay [10] is -9.61% (inactive); in [12], 3.98% (inactive). Also, in assay [13], the binding (% of control) is 105% (inactive). In [14], the efflux inhibition (fraction of control) was 0 (inactive). Also, the differentiation response in [16] was -21.7% (inactive).

Take `COc1ccc2oc(C)c(C(N)=O)c2c1`: the percent of DMSO control GFP in assay [1] was 99.5% (inactive). Further, the results for the GFP response vs DMSO in assay [2] and in assay [4] were 109% (inactive) and 118% (inactive), respectively. Moreover, the percent response of DMSO control in assay [3] is 91% (inactive). Moreover, the GFP response, % of DMSO in assay [5] was 102% (inactive). For the same molecule, in assay [6], the double positive events amounted to 61.6%. Also, the vesicle binding response in assay [6] is 132% (inactive). For the same molecule, the inhibition is 6.4% (inactive) in [7], 7.21% (inactive) in assay [11] and -9% (inactive) in assay [15]. Further, the superoxide response (% of plate) in assay [8] is 96% (inactive). In addition, in assay [9], the aptamer binding inhibition was 4% (inactive). The results for the response in assay [10] and in assay [12] were -0.3% (inactive) and -6.34% (inactive), respectively. The binding (% of control) in [13] was 100% (inactive). Further, the efflux inhibition (fraction of control) in assay [14] was -0.21 (inactive). Moreover, the differentiation response in assay [16] was -8.8% (inactive).

As for `COc1cc(C2Nc3ccccc3C(=O)N2c2ccccc2)ccc1O` (stereo not given), the percent of DMSO control GFP in assay [1] was 109% (inactive). Further, the GFP response vs DMSO in assay [2] is 108% (inactive); in assay [4] it was 93.3% (inactive). Besides, the percent response of DMSO control in assay [3] was 116% (inactive). For the same molecule, the GFP response, % of DMSO in [5] was 103% (inactive). In assay [6], this molecule showed a double positive events of 62.9%. For the same molecule, in assay [6], the vesicle binding response was 256% (inactive). For the same molecule, the figures for the inhibition in assay [7], in assay [11] and in assay [15] were 3.7% (inactive), -6.11% (inactive) and 3% (inactive), respectively. In addition, the superoxide response (% of plate) in assay [8] is 90% (inactive). Further, the aptamer binding inhibition in assay [9] was 0% (inactive). The response was -10.2% (inactive) in [10] and 61.2% (active) in [12]. Besides, the binding (% of control) in assay [13] is 99.7% (inactive). In assay [14], the efflux inhibition (fraction of control) was 0.18 (inactive). In assay [16], the differentiation response is 9.04% (inactive).

As for `COc1cc2c(cc1OC)CN(Cc1ccc(C)s1)CC2`, in assay [1], the percent of DMSO control GFP was 102% (inactive). Moreover, the GFP response vs DMSO in assay [2] was 106% (inactive); in assay [4] it was 88.1% (inactive). Also, in [3], the percent response of DMSO control is 105% (inactive). The GFP response, % of DMSO in assay [5] is 98% (inactive). Also, the double positive events in [6] was 64.1%. The vesicle binding response in assay [6] was 349% (inactive). Besides, the figures for the inhibition in assay [7], in [11] and in assay [15] were -13.9% (inactive), 14.8% (inactive) and 4% (inactive), respectively. In assay [8], the superoxide response (% of plate) was 103% (inactive). The aptamer binding inhibition in [9] was 4% (inactive). In addition, the figures for the response in assay [10] and in assay [12] were -7.1% (inactive) and -3% (inactive), respectively. In assay [13], the binding (% of control) is 101% (inactive). Besides, the efflux inhibition (fraction of control) in assay [14] is 0.05 (inactive). The differentiation response in [16] was 2.2% (inactive).

Regarding `CCCc1c(OCCCCc2nn[nH]n2)ccc(C(C)=O)c1O`, the percent of DMSO control GFP in [1] was 107% (inactive). Besides, the figures for the GFP response vs DMSO in assay [2] and in [4] were 107% (inactive) and 111% (inactive), respectively. Also, the percent response of DMSO control in [3] was 104% (inactive). Besides, the GFP response, % of DMSO in [5] was 112% (inactive). This molecule also registered a double positive events in assay [6] of 62.8%. In addition, the vesicle binding response in [6] is 197% (inactive). In addition, the inhibition in assay [7] was -13.2% (inactive); in assay [11], -8.69% (inactive); in assay [15], -13% (inactive). Also, the superoxide response (% of plate) in assay [8] was 115% (inactive). For the same molecule, in assay [9], the aptamer binding inhibition is -5% (inactive). Moreover, the figures for the response in [10] and in assay [12] were 8.37% (inactive) and -6.13% (inactive), respectively. For the same molecule, the binding (% of control) in [13] was 105% (inactive). Moreover, the efflux inhibition (fraction of control) in assay [14] was -0.16 (inactive). In addition, in assay [16], the differentiation response was 2.74% (inactive).

In general, inhibition refers to the relative decrease from the control value, in per cent.
